PubChem BioAssay (NCATS)
Inconclusive results are not listed. Values without a mark were called inactive. Active and inactive are the calls of the source. Calls follow the shape of the dose curve; as a rule, active = well fitted curve in the direction sought with a large enough effect; inconclusive = small, poorly fitted or top-dose-only effect, or another doubt; inactive = no such curve, though single readings can be large; an effect the other way counts as inactive or inconclusive.

Test: Quantitative High-Throughput drug screen in 47 multiple myeloma cell lines against the NCATS MIPE library collection: NCIH929_DSMZ cell viability assay (AID 1918978); also: nearly all actives have a fitted effect of over 35% in size
Details: NCI-H929 myeloma viability, CellTiter-Glo ATP, 48 h; series mostly up to 45.8 µM; viability, % of control: at the top concentration
In short: (§1)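 ATP-based luminescence (CellTiter-Glo, 5 min RT incubation) quantified surviving cells following two days' treatment with MIPE 4.0 agents at 37 °C, 5% CO2.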
Potency is read from the fitted curve at half-maximal effect.

| SMILES | Potency | viability, % of control |
| --- | --- | --- |
| CC[C@@]1(O)C[C@H](O[C@H]2C[C@H](N(C)C)[C@H](O[C@H]3C[C@H](O)[C@H](O[C@H]4CCC(=O)[C@H](C)O4)[C@H](C)O3)[C@H](C)O2)c2c(cc3c(c2O)C(=O)c2c(O)cccc2C3=O)[C@@H]1C(=O)OC | 0.264 µM (active) |  |
| CCC(=O)NC[C@H](Cc1ccc(OCCc2nc(-c3ccccc3)oc2C)cc1)NC(C)=CC(=O)c1ccc(C(F)(F)F)cc1 |  | 90.6% |
| COC(=O)N[C@H](C(=O)N1CCC[C@@H]1c1ncc(-c2ccc(-c3ccc(-c4cnc([C@@H]5CCCN5C(=O)[C@@H](NC(=O)OC)C(C)C)[nH]4)cc3)cc2)[nH]1)C(C)C | 26.4 µM (active) |  |
| COc1ccc(Cc2nccc3cc(OC)c(OC)cc23)cc1OC |  | 81.5% |
| CN1[C@@H]2CCC[C@@H]1CC(NC(=O)c1nn(C)c3ccccc13)C2 (stereo not given in full) |  | 105% |
| O=C1C(Cl)=C(NCCN2CCOCC2)C(=O)c2ncccc21 | 7.43 µM (active) |  |

Test: Quantitative High-Throughput drug screen in 47 multiple myeloma cell lines against the NCATS MIPE library collection: OCIMY1_PLB cell viability assay (AID 1918979); also: nearly all actives have a fitted effect of over 35% in size;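 as to viability: 100% = DMSO-only wells and 0% = cell-free media-only wells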
Details: OCI-MY1 myeloma viability, CellTiter-Glo ATP, 48 h; series mostly up to 45.8 µM; viability: at the top concentration
In short: as §1

| SMILES | Potency | viability |
| --- | --- | --- |
| Cc1[nH]c(C=C2C(=O)Nc3ccc(S(=O)(=O)Cc4c(Cl)cccc4Cl)cc32)c(C)c1C(=O)N1CCC[C@H]1CN1CCCC1 | 26.4 µM (active) |  |
| CC(C)(C(=O)NCC(F)(F)C(F)(F)F)C(=O)N[C@@H]1C(=O)Nc2ccccc2-c2ccccc21 |  | 92.5% |
| COc1ccc(-c2coc3cc(O)cc(O)c3c2=O)cc1 |  | 95.7% |
| Cc1ccc(/C=N/NC(=O)c2ccccc2Oc2ccccc2)o1 |  | 96.3% |
| Cc1nc(N)sc1-c1ccnc(Nc2ccc(N3CCOCC3)cc2)n1 | 16.6 µM (active) |  |
| Cc1ccc(C(=O)Nc2cccc(C(F)(F)F)c2)cc1Nc1nc(-c2cccnc2)nc2c1cnn2C | 16.6 µM (active) |  |
| CN1C[C@H]2c3ccccc3Oc3ccc(Cl)cc3[C@@H]2C1 |  | 96.4% |
| COc1cccc([C@@H](C)NCCCc2ccccc2Cl)c1 |  | 140% |
| CC(=O)N(C)C1(c2ccccc2)CCN(CCC[C@]2(c3ccc(Cl)c(Cl)c3)CCCN(C(=O)c3ccccc3)C2)CC1 | 26.4 µM (active) |  |
| O=C(O)C=Cc1ccc(O)c(O)c1 | 10.5 µM (active) |  |
| CC(=NNC(=S)N1CCC1)c1ccccn1 | 0.0074 µM (active) |  |
| CC(C)(C)OC(=O)N[C@H]1CCCCCC=C[C@@H]2C[C@@]2(C(=O)NS(=O)(=O)C2CC2)NC(=O)[C@@H]2C[C@@H](OC(=O)N3Cc4cccc(F)c4C3)CN2C1=O |  | 95.9% |
| COCCCCC(=NOCCN)c1ccc(C(F)(F)F)cc1 |  | 92.2% |
| CC[C@@]1(O)C[C@H](O[C@H]2C[C@H](N(C)C)[C@H](O[C@H]3C[C@H](O)[C@H](O[C@H]4CCC(=O)[C@H](C)O4)[C@H](C)O3)[C@H](C)O2)c2c(cc3c(c2O)C(=O)c2c(O)cccc2C3=O)[C@@H]1C(=O)OC | 1.66 µM (active) |  |
| CCN(CC)CCOc1ccc(C(=C(Cl)c2ccccc2)c2ccccc2)cc1 |  | 101% |
| CCCCCCCCCCCC1=C(O)C(=O)C=C(O)C1=O |  | 78.8% |
| CCS(=O)(=O)N1CC(CC#N)(n2cc(-c3ncnc4[nH]ccc34)cn2)C1 |  | 98.9% |
| O=C1C(Cl)=C(NCCN2CCOCC2)C(=O)c2ncccc21 | 6.62 µM (active) |  |

Test: Quantitative High-Throughput drug screen in 47 multiple myeloma cell lines against the NCATS MIPE library collection: MM1S_ATCC cell viability assay (AID 1918980); also: nearly all actives have a fitted effect of over 45% in size;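 as to viability (% of control): 100% = wells with DMSO only and 0% = wells with media only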
Details: MM1S myeloma viability, CellTiter-Glo ATP luminescence, 48 h; series mostly up to 45.8 µM; viability (% of control): at the top concentration
In short: as §1

| SMILES | Potency | viability (% of control) |
| --- | --- | --- |
| CC(=O)Nc1ccc([C@H](C)C(=O)Nc2ncc(C(C)C)s2)cc1 | 0.418 µM (active) |  |
| CN[C@@H](C)C(=O)N[C@H]1CN(C(=O)CC(C)C)CC[C@H]2CC[C@@H](C(=O)NC(c3ccccc3)c3ccccc3)N2C1=O | 9.35 µM (active) |  |
| Oc1ccc(C2=Cc3ccc(O)cc3OC2)cc1 | 3.32 µM (active) |  |
| CC(C)(C(=O)NCC(F)(F)C(F)(F)F)C(=O)N[C@@H]1C(=O)Nc2ccccc2-c2ccccc21 | 13.2 µM (active) |  |
| Cc1ccc(/C=N/NC(=O)c2ccccc2Oc2ccccc2)o1 | 18.7 µM (active) |  |
| Cc1nc(N)sc1-c1ccnc(Nc2ccc(N3CCOCC3)cc2)n1 | 18.7 µM (active) |  |
| Cc1ccc(C(=O)Nc2cccc(C(F)(F)F)c2)cc1Nc1nc(-c2cccnc2)nc2c1cnn2C | 18.7 µM (active) |  |
| O=c1cc(-c2cccc3c2Sc2ccccc2S3)oc(N2CCOCC2)c1 | 18.7 µM (active) |  |
| CC(C)n1cnc2c(NCCCCCCNC(=O)OC(C)(C)C)nc(NCCO)nc21 | 20.9 µM (active) |  |
| CC(C)n1nc(-c2ccc3oc(N)nc3c2)c2c(N)ncnc21 | 0.0105 µM (active) |  |
| CN1C[C@H]2c3ccccc3Oc3ccc(Cl)cc3[C@@H]2C1 |  | 109% |
| O=C(CCCCCCC(=O)Nc1ccccc1)NO | 2.96 µM (active) |  |
| CC(=O)N(C)C1(c2ccccc2)CCN(CCC[C@]2(c3ccc(Cl)c(Cl)c3)CCCN(C(=O)c3ccccc3)C2)CC1 | 20.9 µM (active) |  |
| O=C(O)C=Cc1ccc(O)c(O)c1 | 9.35 µM (active) |  |
| COc1ccc(C2CC(c3ccccc3)=NN2c2ccc(S(N)(=O)=O)cc2)cc1 (stereo not given) | 23.5 µM (active) |  |
| COCCOC(=O)C1=C(C)NC2=C(C(=O)CC(c3ccccc3OC)C2)C1c1cccc(O)c1 (stereo not given) | 16.6 µM (active) |  |
| CCn1c(C(=O)N(C2CC2)C2CC2)cc2c3c(ncn3C)c(Nc3cc(C)n(C)n3)nc21 |  | 101% |
| O=C1Nc2ccc(Cl)cc2C(C#CC2CC2)(C(F)(F)F)O1 (stereo not given) | 20.9 µM (active) |  |
| CC(C)(C)OC(=O)N[C@H]1CCCCCC=C[C@@H]2C[C@@]2(C(=O)NS(=O)(=O)C2CC2)NC(=O)[C@@H]2C[C@@H](OC(=O)N3Cc4cccc(F)c4C3)CN2C1=O |  | 136% |
| COCCCCC(=NOCCN)c1ccc(C(F)(F)F)cc1 | 16.6 µM (active) |  |
| CC[C@@]1(O)C[C@H](O[C@H]2C[C@H](N(C)C)[C@H](O[C@H]3C[C@H](O)[C@H](O[C@H]4CCC(=O)[C@H](C)O4)[C@H](C)O3)[C@H](C)O2)c2c(cc3c(c2O)C(=O)c2c(O)cccc2C3=O)[C@@H]1C(=O)OC | 0.187 µM (active) |  |
| CCC(=O)NC[C@H](Cc1ccc(OCCc2nc(-c3ccccc3)oc2C)cc1)NC(C)=CC(=O)c1ccc(C(F)(F)F)cc1 | 1.87 µM (active) |  |
| COc1ccc(Cc2nccc3cc(OC)c(OC)cc23)cc1OC | 23.5 µM (active) |  |
| CCS(=O)(=O)N1CC(CC#N)(n2cc(-c3ncnc4[nH]ccc34)cn2)C1 | 20.9 µM (active) |  |
| CN1[C@@H]2CCC[C@@H]1CC(NC(=O)c1nn(C)c3ccccc13)C2 (stereo not given in full) |  | 119% |
| O=C1C(Cl)=C(NCCN2CCOCC2)C(=O)c2ncccc21 | 3.32 µM (active) |  |
